Experimental data published in the supplement of paper PMC3334620.
Over roughly 33,000 sequences, “E-score (-0.5 to 0.5)” has its median near -0.054; the highest 2% begin near 0.35. Many of the other results were omitted from the sample, so the highest values are more common in it than they were.

These sequences were tested against T1, Stb5 (UniProt P38699) (assay: PBM E-score (8-mer binding enrichment) (E-score (-0.5 to 0.5)); higher = stronger / more preferred TF binding). Details: protein concentration: 200 nM; construct: GST-full length.
T1 sequence: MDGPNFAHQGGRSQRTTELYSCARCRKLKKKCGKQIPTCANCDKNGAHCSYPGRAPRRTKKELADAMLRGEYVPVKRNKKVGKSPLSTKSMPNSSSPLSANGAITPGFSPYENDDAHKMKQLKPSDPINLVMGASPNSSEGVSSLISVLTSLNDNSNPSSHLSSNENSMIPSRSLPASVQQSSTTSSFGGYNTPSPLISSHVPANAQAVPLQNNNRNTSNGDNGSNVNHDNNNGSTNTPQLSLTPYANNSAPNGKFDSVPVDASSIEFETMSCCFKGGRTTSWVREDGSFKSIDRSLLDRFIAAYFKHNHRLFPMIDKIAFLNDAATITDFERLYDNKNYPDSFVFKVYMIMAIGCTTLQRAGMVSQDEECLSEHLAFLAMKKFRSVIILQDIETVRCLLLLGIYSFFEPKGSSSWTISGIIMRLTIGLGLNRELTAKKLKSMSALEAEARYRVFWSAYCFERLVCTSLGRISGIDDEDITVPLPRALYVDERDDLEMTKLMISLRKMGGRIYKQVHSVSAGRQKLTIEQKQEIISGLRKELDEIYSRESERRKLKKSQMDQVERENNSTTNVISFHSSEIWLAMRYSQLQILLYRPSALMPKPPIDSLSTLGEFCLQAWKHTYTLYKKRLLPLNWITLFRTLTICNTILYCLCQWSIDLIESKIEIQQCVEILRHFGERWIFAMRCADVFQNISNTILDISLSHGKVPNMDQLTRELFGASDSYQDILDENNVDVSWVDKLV
Method: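 Universal 'all 10-mer' protein binding microarrays (Agilent AMADID 015681) probed with GST-tagged S. cerevisiae TFs (full-length or DBD) made by in vitro transcription/translation (PURExpress), about 100-200 nM. Bound TF was detected with fluorescent anti-GST. Each ungapped 8-mer (which stands for itself and its reverse complement) is scored by the PBM enrichment score (E-score), a modified Wilcoxon-Mann-Whitney statistic from -0.5 to +0.5, computed with the Universal PBM Analysis Suite. Scale: above 0.35 generally sequence-specific binding.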

Row | Sequence | PBM E-score
1 | GGGACTAA | 0.246
2 | TCACCGCA | 0.305
3 | AGCGGATA | 0.286
4 | GGGACATA | 0.132
5 | GTCATTGA | -0.109
6 | AATCCCCT | -0.165
7 | CTGACTTC | 0.00183
8 | GCCCGCTA | 0.233
9 | TATACCGA | 0.26
10 | AAACCAGG | -0.00613
11 | AACGGACG | 0.224
12 | CTCCGACC | 0.375
13 | CCCCCGCC | 0.313
14 | ACGAGAAT | 0.00633
15 | AACGCCGT | 0.437
16 | GGCGGACC | 0.412
17 | ATAGACCA | -0.188
18 | GTTATCGA | -0.0558
19 | CGATAACC | 0.16
20 | AAACCCGG | 0.395
21 | CACCGGCG | 0.417
22 | AAAAGCCG | 0.38
23 | AAATGAGA | -0.261
24 | ACGGGTAG | -0.0642
25 | AAGCGGGG | 0.296

Row | Sequence | PBM E-score
26 | ACGGGAAG | -0.0191
27 | ACCGATAG | 0.167
28 | GCAGAGTA | -0.202
29 | AAGCGCCG | 0.396
30 | CTTACCGA | 0.0867
31 | AATACTCC | 0.173
32 | AACCCGGG | 0.262
33 | AAAACGTC | -0.179
34 | ACCGGCGA | 0.281
35 | CTATGTCC | 0.232
36 | ATGATGGC | -0.19
37 | AATCGGAG | 0.263
38 | ACTCATAT | -0.0119
39 | AAGCCCCG | 0.431
40 | TCAGCTAA | -0.245
41 | CTGGCAAA | -0.24
42 | CTGATAGA | -0.0917
43 | ACCACCCT | -0.168
44 | CCATGGGC | -0.0701
45 | GTAGTAAC | 0.12
46 | ATAGAATA | -0.0414
47 | AGTGGCGG | 0.292
48 | AGCGGCAC | 0.355
49 | ATTGGAGC | -0.193
50 | GCTCGGCA | 0.122

Row | Sequence | PBM E-score
51 | ATGAAAGC | -0.0893
52 | CGTACCGC | 0.302
53 | ATGCCGCA | 0.25
54 | AAGCTCCT | -0.165
55 | TACCGGTA | 0.36
56 | ACCGGTGA | 0.319
57 | CCGATAGA | 0.249
58 | ATCCGCTG | 0.189
59 | AACGCCGG | 0.44
60 | TGTATTAA | -0.0825
61 | AAACTCTA | -0.134
62 | CATGTCCG | 0.273
63 | ACCGCCGG | 0.414
64 | GGGTTTAA | 0.398
65 | CTCTTGAC | -0.182
66 | AGGCTCTC | -0.369
67 | AAGTACCC | 0.0204
68 | AACCCGAT | 0.222
69 | CACGCCGC | 0.293
70 | CAGTTGCC | -0.0751
71 | AAAGCCGC | 0.365
72 | GTCCGCAA | 0.196
73 | CCCGCCCC | 0.361
74 | AGGCGTCA | -0.0617
75 | ACGCTGGC | -0.0211

Row | Sequence | PBM E-score
76 | ACGCTCGC | -0.078
77 | ACACAGAG | -0.0564
78 | CGGGGTCA | 0.441
79 | CGTATTAC | 0.188
80 | AAAACCCG | 0.379
81 | ACACCTGT | 0.0542
82 | CCCCGCCA | 0.406
83 | ATAATACA | 0.0704
84 | ACGACCCA | -0.191
85 | CCGCCGGA | 0.309
86 | AATTGAAA | -0.198
87 | GAGACCGC | 0.311
88 | CGGTCATC | 0.135
89 | GAACCCGA | 0.0501
90 | AAGGCTTG | -0.305
91 | ACCGGCAG | 0.277
92 | CGGTAACA | 0.36
93 | AGGACGTA | -0.182
94 | ACCGGCGT | 0.365
95 | TGTATACA | 0.0199
96 | ATAGCCCA | -0.245
97 | CTTCTGTA | -0.09
98 | AGCGACGG | 0.245
99 | GTCCGTTA | 0.355
100 | CGGCGACG | 0.194

Row | Sequence | PBM E-score
101 | GCCATTAA | -0.0877
102 | AACCCGCC | 0.276
103 | CGGACTCA | 0.411
104 | CGCCGGCG | 0.428
105 | AACCCCCA | -0.0755
106 | GAGCCCGA | 0.264
107 | CCGACCCA | 0.369
108 | GGGGAATA | 0.174
109 | CCGCTACA | 0.262
110 | CACCGGCA | 0.377
111 | ATCTCCGA | 0.394
112 | TCTGAGCA | -0.254
113 | CGGGTGTC | 0.00649
114 | CTAAGACC | 0.22
115 | AGGTCCAC | -0.0841
116 | AGTTCCGC | 0.361
117 | AAGGAGGT | -0.0343
118 | GCACAGAC | 0.0491
119 | GTGCGGTA | 0.367
120 | GGGTCCCA | -0.0448
121 | AGTCGGCA | 0.325
122 | ATAACTCC | 0.429
123 | CACCTGTA | -0.208
124 | CCGCGCGG | 0.404
125 | TATACTCA | -0.245

Row | Sequence | PBM E-score
126 | GAGCGGAC | 0.376
127 | CGGATCTA | 0.424
128 | CCTCTAAA | -0.196
129 | AGGTTCAC | -0.164
130 | ACGGTGTC | 0.408
131 | CTTCGAGC | -0.0166
132 | AAACTCCC | 0.104
133 | AAGACCAT | -0.18
134 | ACGCTTTC | -0.205
135 | ACGATCCT | -0.231
136 | ATGTGGTA | -0.222
137 | GACCGACC | 0.308
138 | ACGGACCT | 0.426
139 | CAGCGGCG | 0.326
140 | AATGGTGA | -0.231
141 | CGGCATCA | 0.387
142 | ACCCCCCG | 0.204
143 | AGGCATCC | -0.261
144 | AACATCCG | 0.359
145 | AGAAAGAG | -0.102
146 | AGAAACCA | -0.212
147 | ATCACCGA | 0.433
148 | GACATCCA | -0.0118
149 | ATAAAGAG | -0.0867
150 | AGGGCAGG | -0.205

Row | Sequence | PBM E-score
151 | AAAGTCTC | -0.145
152 | AATACTGC | -0.0596
153 | AACCCCAA | -0.0237
154 | GGGGGACA | -0.187
155 | GCCGGACC | 0.281
156 | AGGACTGA | -0.184
157 | AGATCCAT | 0.0463
158 | CTCTGCCA | -0.235
159 | CTCGTTTC | -0.214
160 | CTCCCTAC | -0.0607
161 | ATGACCGG | 0.308
162 | GTCTTAAA | 0.179
163 | CCGCTACG | 0.355
164 | CGCGGCGC | 0.318
165 | ACACCGTA | 0.346
166 | GGGGACTA | -0.0234
167 | AACACCAG | 0.011
168 | GGAGTTTA | 0.362
169 | ATCCCGAT | 0.238
170 | AAGTTCTG | -0.231
171 | AGCTAAAT | 0.088
172 | AGATCAAC | -0.251
173 | ATGCTCCC | -0.0728
174 | CGGTGCCC | 0.27
